According to PubChem BioAssay (NCI):
The panel holds about 83,000 compounds, 20% with a hit somewhere; the sample as a whole holds those more often.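 Assay: single dose, 48 h. Readout: percent growth (0 = no net growth; negative = cell death). Active: <10.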 A number with no mark means an inactive call. Activity calls are given as the source filed them.

Experiments:
Test in all cases: NCI-60 one-dose screen, 48 h (100 = growth as untreated, 0 = no growth, -100 = all killed)
[1] = tested on: DU-145 prostate; conditions: 10 µM
[2] = tested on: K-562 leukemia; conditions: 10 µM
[3] = tested on: MALME-3M melanoma; conditions: 10 µM
[4] = tested on: MDA-MB-231 breast; conditions: 10 µM
[5] = tested on: RXF 393 renal; conditions: 10 µM
[6] = tested on: SF-268 CNS; conditions: 10 µM
[7] = tested on: SF-295 CNS; conditions: 10 µM
[8] = tested on: SF-539 CNS; conditions: 10 µM
[9] = tested on: UACC-257 melanoma; conditions: 10 µM
[10] = tested on: HCT-15 colon; conditions: 10 µM
[11] = tested on: HT29 colon; conditions: 10 µM
[12] = tested on: SNB-75 CNS; conditions: 10 µM
[13] = tested on: SNB-19 CNS; conditions: 10 µM
[14] = tested on: U251 CNS; conditions: 10 µM
[15] = tested on: PC-3 prostate; conditions: 10 µM
[16] = tested on: SK-MEL-5 melanoma; conditions: 10 µM
[17] = tested on: UACC-62 melanoma; conditions: 10 µM unless noted
[18] = tested on: LOX IMVI melanoma; conditions: 10 µM
[19] = tested on: SK-MEL-28 melanoma; conditions: 10 µM

Structure (SMILES)	growth [1] [%]	growth [2] [%]	growth [3] [%]	growth [4] [%]	growth [5] [%]	growth [6] [%]	growth [7] [%]	growth [8]	growth [9] [%]	growth [10]	growth [11] [%]	growth [12] [%]	growth [13] [%]	growth [14] [%]	growth [15] [%]	growth [16] [%]	growth [17] [%]	growth [18] [%]	growth [19] [%]
CC1CCCCN1C(=S)Nc1ccc(S(=O)(=O)N2CCCCC2)cc1 (configuration not stated)	106	84.6	130	119	109	97.2	79.2	96.9%	105	99.2%	94	129	109	95.7	83	103	95.6	105	98.6
CCOC(=O)Nc1cc2c(c(N)n1)N=C(c1ccccc1)CO2	10.6	10.1	64.8	13.6	27.3	38.4	17	1.93% (active)	86.4	6.55% (active)	12.2	33.5	37.3	21.8	29.9	10.2	34.9	–	47.6
O=C(c1ccc(Cl)cc1)c1ccccc1Cl	123	96.8	103	101	93.3	111	92.3	89%	93.6	95.8%	101	100	85.1	98.3	93.4	94.5	87.7	96.2	129
CCOC(=O)CCCS(C)(=O)=O	117	113	105	99	113	108	117	97.7%	108	104%	105	86.2	100	105	87.9	102	93.7	98.8	104
COCCOCCCl	110	97.5	112	118	119	101	102	106%	104	99.3%	105	95.9	103	105	84.5	92.1	104	98.5	114
N#CSc1cc(S(N)(=O)=O)ccc1N	115	113	110	108	119	108	120	102%	107	108%	101	85.5	102	101	109	101	104	99.9	102
CN(C)c1ccc(S(=O)(=O)O)cc1	110	104	103	105	103	91.9	107	91.2%	107	102%	102	96.3	109	108	88.9	98.9	108	102	110
NC(=S)N/N=C/c1ccc(N)cc1	108	98.7	104	97	107	97.1	102	103%	82.9	102%	107	96.1	104	96.6	82.2	99.8	95.8	91.5	112
CC(=O)Oc1ccc(Br)cc1C(=O)O	120	109	98.2	118	98.8	106	109	93.2%	101	102%	107	101	95	105	92.2	104	98.6	94.6	124
COC(=O)c1ccc(C(C)C)cc1	105	116	99.9	113	122	101	100	102%	90.9	96.2%	107	103	103	98.6	90.6	104	99.4	95	110
CC(C)OC(=O)c1cc(NC(=S)OC(C)C)ccc1Cl	83.8	73.7	67.6	72.7	35.8	92	83.5	89.6%	78.9	87.8%	70.5	109	92.3	96.6	83.3	44	77.1	93.4	101
C=CCOC(=O)C(=O)OCC=C	112	95.1	139	108	103	103	154	91.8%	102	100%	101	102	94.7	106	97	98.8	102	111	113
Cc1cc(C)c(N)c(S(=O)(=O)O)c1	129	113	104	97.8	133	115	104	84.4%	122	100%	103	101	96.5	98.2	96.6	98.7	93.1	93.9	132
OCC1OC(OC2C(O)C(CO)OC2(CO)OC2OC(CO)C(O)C(O)C2O)C(O)C(O)C1O (configuration not stated)	116	139	138	99.6	118	106	131	96.9%	97.6	107%	102	86.1	102	109	98.5	109	107	93.1	106
O=C(O)C(Cc1ccccc1)C(=O)O	113	108	115	104	104	110	98.1	102%	108	103%	123	95.9	106	108	94	89.6	101	100	113
COc1ncnc2c1cnn2C	111	115	126	100	114	101	112	96.8%	106	98.9%	107	113	110	106	101	101	98.9	98	111
CN(C)CCN(Cc1ccccc1)c1ccccc1	120	81.7	123	91.7	103	114	110	121%	126	105%	98.3	108	105	106	106	105	97.8	93.2	113
